Screening results deposited in PubChem by National Center for Advancing Translational Sciences (NCATS).
Sampled rows, rich in hits. Any-hit rate of the full collection: about 19%.
DT40 TDP1 no CPT – qHTS for Inhibitors of human tyrosyl-DNA phosphodiesterase 1 (TDP1): qHTS in cells in absence of CPT; DT40 Tdp1-/- hTDP1 cells, no CPT, ATP luminescence, 48 h; Potency, µM (highest dose often 46.2 µM), for inactives: at the highest dose activity change, negative = growth inhibition, usual class: inhibitors; hit rate 15% among 420,000; also: potency is read from the fitted curve at half-maximal effect; % is scaled to controls: 0 for no effect and ±100 for the full control effect; nearly all actives have a fitted effect of over 55% in size
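Growth of hTDP1-complemented DT40 Tdp1-knockout cells is measured by ATP luminescence after at least 48 hr compound exposure at 37 °C, with DMSO substituting for the 20 nM CPT used in the parallel screen.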
TDP1 inh – blocks human tyrosyl-DNA phosphodiesterase 1; Q9NUW8; recombinant TDP1, AlphaScreen DNA substrate cleavage; Potency, µM (top dose mostly 130 µM), without a hit: at the top dose activity change, negative = inhibition, hits mostly inhibitors; hit rate 0.28% among 350,000; also: potency is read from the fitted curve at half-maximal effect; % is scaled to controls: 0 for no effect and ±100 for the full control effect; nearly all actives have a fitted effect of over 40% in size
Target sequence (Q9NUW8 whole entry, looked up): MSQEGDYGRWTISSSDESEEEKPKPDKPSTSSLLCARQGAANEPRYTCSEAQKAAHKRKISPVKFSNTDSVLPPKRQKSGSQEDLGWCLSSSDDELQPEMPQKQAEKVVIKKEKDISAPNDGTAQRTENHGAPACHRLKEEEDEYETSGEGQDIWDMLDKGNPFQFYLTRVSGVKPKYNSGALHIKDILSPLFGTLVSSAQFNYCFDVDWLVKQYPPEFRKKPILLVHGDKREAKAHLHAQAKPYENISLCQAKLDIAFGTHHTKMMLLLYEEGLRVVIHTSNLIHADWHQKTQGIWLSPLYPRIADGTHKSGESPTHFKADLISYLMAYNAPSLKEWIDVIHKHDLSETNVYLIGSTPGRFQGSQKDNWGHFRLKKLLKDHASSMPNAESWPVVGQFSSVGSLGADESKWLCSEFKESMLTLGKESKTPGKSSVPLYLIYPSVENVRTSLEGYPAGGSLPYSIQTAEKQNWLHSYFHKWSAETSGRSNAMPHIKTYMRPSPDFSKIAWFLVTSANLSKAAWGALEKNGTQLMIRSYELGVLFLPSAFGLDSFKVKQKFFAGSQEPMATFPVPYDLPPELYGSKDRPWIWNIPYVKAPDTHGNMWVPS
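AlphaScreen read-out: signal falls as enzyme removes the 3' tyrosine-FITC from a 5'-biotinylated DNA oligo (15 nM, 5 min, RT). Enzyme was E. coli-made recombinant Tdp1 at 1 nM, exposed to compound for 15 min beforehand; beads 10 ug/ml, 10 min.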
DT40 TDP1 CPT – DT40-hTDP1 cell growth loss with CPT; chicken DT40 Tdp1-/-;hTDP1 cells + 20 nM CPT, ATP luminescence, 48 h; Potency, µM (series often up to 46.2 µM), inactives show at the highest dose activity change, negative = growth inhibition, actives largely listed as inhibitors; hit rate 12% among 420,000; AID 686979; also: potency is read from the fitted curve at half-maximal effect; % is scaled to controls: 0 for no effect and ±100 for the full control effect; nearly all actives have a fitted effect of over 55% in size
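Cell growth measured by CellTiter-Glo luminescence after a minimum 48 h, 37 C compound exposure with 20 nM CPT in Tdp1-knockout DT40 cells stably expressing hTDP1, seeded 400/well; qHTS titration format.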
TGFb SMAD3 inh – inhibitors of TGF-b signaling; HepG2 CAGA-GFP TGF-b/SMAD3 reporter, GFP fluorescence, 18 h; TGF-beta stimulated, 500 pg/mL final; Potency, µM (series often up to 46.1 µM), for inactives: at the highest dose activity, negative = inhibition, hits mostly inhibitors; hit rate 1.2% among 410,000; also: potency is read from the fitted curve at half-maximal effect; % is scaled to controls: 0 for no effect and ±100 for the full control effect; nearly all actives have a fitted effect of over 65% in size
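Cell-based qHTS in HEPG2 carrying a CAGA-GFP Smad reporter; compounds added before 500 pg/mL final TGF-beta, 18 h incubation at 37 degrees C, GFP fluorescence quantified per cell by imaging cytometry.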
HepG2 viability – counter-screen for TGF-b inhibitors: cytotoxicity in HepG2 cells | Potency, µM (highest dose often 46.1 µM), for the others: at the top dose activity change, negative = cytotoxicity, actives largely listed as cytotoxic | HepG2 CAGA-GFP viability, ATP luminescence, 18 h | hit rate 0.76% among 410,000 | AID 588856; also: potency is read from the fitted curve at half-maximal effect
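HepG2 CAGA-GFP cells (1000/well, DMEM with 1% FBS) received compound, then TGF-beta at 500 pg/mL final, and were incubated 18 hours at 37 degrees C. Viability was read by CellTiter-Glo luminescence. Media-only wells were set as complete cell-killing and DMSO as no toxicity.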
IL1B secr inh – inflammasome signaling inhibition, IL-1 beta readout. hit rate 4.7% among 360,000. activity change, % at 57.5 µM. THP-1 LPS/ATP IL-1B secretion, AlphaLISA, 16 h; stronger effect = lower value; in the data active = activity change below about -50%; inconclusive = mostly about -30% to -49%; also: % is scaled to controls: 0 for no effect and ±100 for the full control effect
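Secreted IL-1B measured by AlphaLISA bead assay after 16 h compound exposure of THP-1 cells; compounds (final up to 57.5 uM) added 1 h before LPS (250 ng/mL) and ATP (1.25 mM) stimulation; lower signal means less secretion.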
* hit, by the source's call; i = inactive; ? = inconclusive; · = no result given; ! = repeats disagree; [ ] = dose if it differs, or a comment. Unless noted, calls follow the shape of the dose curve; as a rule, active = well fitted curve in the direction sought with a large enough effect; inconclusive = small, poorly fitted or top-dose-only effect, or another doubt; inactive = no such curve, though single readings can be large; an effect the other way counts as inactive or inconclusive.

SMILES | DT40 TDP1 no CPT | TDP1 inh | DT40 TDP1 CPT | TGFb SMAD3 inh | HepG2 viability | IL1B secr inh
CCOC(=O)[C@]12Cc3ccccc3[C@H]1N(C)C(=O)c1cc(OC)ccc12 | 15µM* | · | 23µM* | · | · | -116*
C=C(COC(C)=O)CC1CC(O)[C@]2(C)OC3CC4OC5C[C@]6(C)O[C@]7(C)CCC8OC9C[C@]%10(C)OC%11C(C)=CC(=O)OC%11CC%10OC9C[C@@H](C)C8OC7CC6O[C@]5(C)C/C=C\C4OC3CC2O1 (stereo partly drawn) | ? | 4% | 23µM* | ? | -19% | -13
COc1ccc(CNC(=O)/C=C\c2ccc3[nH]cc(CCN(C)C)c3c2)cc1 | ? | 5% | ? | · | · | ·
COc1cccc(C(=O)C2CCCN(Cc3cccc(C)n3)C2)c1 (stereo not drawn) | 16µM* | 8% | 18µM* | ? | -34% | 18
O=C1NCCOC(=O)[C@H](Cc2ccc(F)cc2)CC/C=C/C[C@@H]1CC(=O)N(CCO)Cc1ccccc1 | ? | 1% | 16µM* | ? | -13% | 29
COc1ccccc1CNCc1cc(OC)c(OC)cc1OC | ? | -5% | ? | 3% | -2% | -8
O=C(NCC1=C(c2cccc3ccccc23)C[C@@H]2CC[C@H]1N2Cc1ccco1)c1cccs1 | 15µM* | · | ? | ? | -51% | -2
CCCC[N+]12CCC(CC1)C(=C(c1ccccc1)c1ccccc1)C2 | 4.1µM* | 4% | 4.6µM* | -9% | -1% | -4
Cc1ccc(CNCc2c(C(=O)O)n(Cc3ccccc3C)c3cc(C)ccc23)cc1 | 7.3µM* | 6% | ? | 3% | 10% | ·
CCCOC(=O)C1=C(C)CS[C@@H]2[C@H](NC(=O)COc3ccccc3)C(=O)N12 | ? | · | 20µM* | -10% | -1% | ·
COc1ccc(C[C@H]2c3cc(OC)c(OC)cc3CCN2C)cc1OC | · | 1%[56.1 µM] | · | · | · | ·
CCC(CO)NC(=O)[C@@H]1C=C2c3cccc4[nH]cc(c34)C[C@H]2N(C)C1 (stereo partly drawn) | · | -4%[56.1 µM] | · | · | · | ·
C[S+](CC[C@H](N)C(=O)O)C[C@H]1O[C@@H](n2cnc3c(N)ncnc32)[C@H](O)[C@@H]1O (stereo partly drawn) | ? | · | ? | 4% | 12% | -1
O=C1NC(=O)N(Cc2ccccc2)C(=O)/C1=C/c1cnn(-c2ccccc2)c1 | · | -3% | · | · | · | ·
CC(C)OCCCNC(=O)c1c(N)n(CC2CCCO2)c2nc3ccccc3nc12 (stereo not drawn) | -29% | · | ? | ? | -44% | -64*
CC(C)[C@H](NC(=O)[C@H](CCC(=O)O)NC(=O)[C@H](Cc1ccccc1)NC(=O)[C@H](C)NC(=O)[C@@H](N)Cc1ccc(O)cc1)C(=O)N[C@H](C(=O)NCC(N)=O)C(C)C | -16%[4.12 µM] | 4% | ? | · | · | ·
CCCN(c1ccc(C(C)C)cc1)S(=O)(=O)c1ccc2c(c1)CCN2C(=O)CC | 7.3µM* | -2% | ? | 0% | -3% | ·
CCN1C[C@@]2(COC)C3[C@@H](OC)[C@H]4[C@@H]1[C@@]3(C1C[C@H]3[C@H](OC(C)=O)C1[C@]4(OC(C)=O)C[C@H]3OC)[C@@H](OC)C[C@H]2OC(C)=O (stereo partly drawn) | -6% | · | 5% | -13% | -15% | 11
CCCOC(=O)Nc1ccc([As](=O)(O)O)cc1NC(=O)OCCC | -27% | · | 25% | 0% | 14% | -12
S=P(N1CCOCC1)(N1CC1)N1CC1 | 6.5µM* | · | 5.2µM* | 7% | -22% | 5
CCOc1ccc(N2CC(c3nc4ccccc4n3CCC3CCCCC3)CC2=O)cc1 (stereo not drawn) | 5.2µM* | 5% | 7.3µM* | -9% | -3% | ·
Cc1cccc(C)c1-n1nnnc1C(CCc1ccccc1)N1CCC(n2c(=O)[nH]c3ccccc32)CC1 (stereo not drawn) | 5.8µM* | · | 5.8µM* | ? | 5% | 3
c1cc2c(cc1[C@H]1OC[C@@H]3[C@H]1CO[C@H]3c1ccc3c(c1)OCO3)OCO2 | -39% | 8% | -45% | · | · | ·
CCCCCCC(Cl)(Cn1ccnc1)c1ccccc1 (stereo not drawn) | 15µM* | · | ? | -21% | -15% | -18
COC(=O)C1=C(c2ccc(Cl)c(C(F)(F)F)c2)C[C@@H]2CC[C@H]1N2C(=O)NCCNC(C)=O | ? | -2% | -21% | 8% | 1% | 16
SMILES | DT40 TDP1 no CPT | TDP1 inh | DT40 TDP1 CPT | TGFb SMAD3 inh | HepG2 viability | IL1B secr inh
CCNC(=O)C1CCCN(Cc2cc(C(F)(F)F)ccc2Cl)CC1 (stereo not drawn) | ? | · | 26µM* | -7% | -6% | 26
Cc1ccc(S(=O)(=O)N(C)C[C@@H]2Oc3ncc(Br)cc3C(=O)N([C@H](C)CO)C[C@H]2C)cc1 | 9.2µM* | · | ? | 13% | -3% | 22
CC1(C)C(O)CC(O)[C@]2(C)C1CC(O)[C@]1(C)C2CC[C@@]2(C)C(c3ccoc3)CC3OC312 (stereo partly drawn) | -13% | 10% | -8% | · | · | ·
CCOC(=O)c1c(NC(=O)C(c2ccccc2)c2ccccc2)sc2c1C1CCN2CC1 | 23µM* | 8% | 21µM* | ? | -4% | -19
COc1cc(C(=O)NCCSc2c(-c3ccccc3)[nH]c3ccccc23)cc(OC)c1OC | 8.2µM* | 9% | 8.2µM* | ? | -14% | ·
Cc1nn(Cc2ccccc2)c(C)c1C(=O)NCc1ccccc1 | -8% | -3% | -3% | 35% | 1% | -10
COC(=O)C1=C(c2cccc(OCc3ccccc3)c2)C[C@@H]2CC[C@H]1N2C(=O)NCCOc1ccc(OC)cc1 | ? | 1% | 23µM* | -25% | 3% | -11
